We go through 35 compounds from the antibiotic and cytotoxicity screens of Wong et al. (2023).

The campaign covered roughly 39,000 compounds. About 3,300 (8.5%) were called active. Shown is part of a subset that was picked to be rich in actives.

In the assay the test system is HepG2. Put plainly: cytotoxicity call (relative viability < 0.9). The settings on record: 10 µM.
On to `Cc1ccc(S(=O)(=O)N2C[C@H](O)COC[C@H]3O[C@@H](CC(=O)NCc4ccc(Cl)c(Cl)c4)CC[C@@H]32)cc1`, for which the cytotoxicity call was “active”.

Regarding `O=C(C[C@@H]1C[C@@H]2c3cc(NC(=O)c4ccc5c(c4)OCO5)ccc3O[C@@H]2[C@H](CO)O1)NCC(F)(F)F`, the cytotoxicity call was “inactive”.

Consider `COc1ccc(CN(C)C[C@@H]2Oc3ccc(NC(=O)Nc4ccc(C(F)(F)F)cc4)cc3C(=O)N([C@H](C)CO)C[C@@H]2C)cc1`, for which the cytotoxicity call was “active”.

Consider `CO[C@@H]1CN(C)C(=O)c2ccc(NC(=O)c3cc(C)on3)cc2OC[C@@H](C)N(C(=O)C2CCC2)C[C@H]1C`, for which the cytotoxicity call was “inactive”.

`C[C@@H](O)c1nnc(N)[nH]1`: the cytotoxicity call is “inactive”.

`CCC1=NCCO1`: the cytotoxicity call was “inactive”.

For `CO[C@H]1CN(C)C(=O)c2cc(NS(=O)(=O)CC(F)(F)F)ccc2OC[C@@H](C)N(Cc2cccnc2)C[C@@H]1C`, the cytotoxicity call is “inactive”.

With `C[C@@H]1CN([C@@H](C)CO)C(=O)Cc2cc(NC(=O)Nc3cccc4ccccc34)ccc2O[C@@H]1CN(C)C(=O)Nc1ccc(C(F)(F)F)cc1`, the cytotoxicity call is “inactive”.

As to `Cc1noc(C)c1S(=O)(=O)N(C)C[C@H]1OCCCC[C@@H](C)Oc2ccc(NC(=O)Nc3ccc(C(F)(F)F)cc3)cc2C(=O)N([C@H](C)CO)C[C@@H]1C`, the cytotoxicity call was “active”.

`COc1ccc(CN(C)C[C@@H]2Oc3ccc(NC(=O)Nc4cccc5ccccc45)cc3C(=O)N([C@H](C)CO)C[C@@H]2C)cc1`: the cytotoxicity call is “inactive”.

In the case of `C[C@@H]1CCCCO[C@H](CN(C)C(=O)Nc2ccc(F)cc2)[C@@H](C)CN([C@@H](C)CO)C(=O)c2cc(NC(=O)NC3CCCCC3)ccc2O1`, the cytotoxicity call is “inactive”.

Turning to `C[C@@H]1CN([C@@H](C)CO)S(=O)(=O)c2ccc(C#CC3CC3)cc2O[C@H]1CN(C)Cc1ccccc1F`, the cytotoxicity call was “inactive”.

With `C[C@@H]1CN([C@H](C)CO)C(=O)Cc2cc(NC(=O)Cc3cn(C)c4ccccc34)ccc2O[C@@H]1CN(C)Cc1ccc(-c2ccccc2)cc1`, the cytotoxicity call is “active”.

Consider `C[C@@H]1CN([C@H](C)CO)C(=O)Cc2cc(NC(=O)Nc3cccc4ccccc34)ccc2O[C@@H]1CN(C)Cc1ccc2c(c1)OCO2`, for which the cytotoxicity call was “active”.

For the compound `C#CC1(OC(C)=O)CCC2C3CCC4=CC(=O)CCC4C3CCC21C` (stereo unspecified), the cytotoxicity call was “inactive”.

Regarding `C[C@H](CO)N1C[C@H](C)[C@@H](CN(C)Cc2ccc(Oc3ccccc3)cc2)Oc2ccc(NS(=O)(=O)c3ccccc3)cc2CC1=O`, the cytotoxicity call was “inactive”.

As for `COc1ccc(-c2cc(=O)c3c(O)cc(O[C@@H]4O[C@H](CO[C@@H]5O[C@@H](C)[C@H](O)[C@@H](O)[C@H]5O)[C@@H](O)[C@H](O)[C@H]4O)cc3o2)cc1O`, the cytotoxicity call is “inactive”.

Regarding `C[C@@H]1CN([C@H](C)CO)C(=O)c2cc(-c3ccncc3)cnc2O[C@@H]1CN(C)S(=O)(=O)c1ccc(F)cc1`, the cytotoxicity call was “inactive”.

On to `Cc1noc(C)c1NC(=O)N[C@@H]1CC[C@@H](CC(=O)NCCCN(C)C)O[C@@H]1CO`, for which the cytotoxicity call is “inactive”.

Consider `O=c1[nH]cnc2c1ncn2C1OC(CO)C(O)C1O` (stereo unspecified), for which the cytotoxicity call was “inactive”.

Take `C[C@@H]1CCCCO[C@H](CN(C)C(=O)NC2CCCCC2)[C@H](C)CN([C@H](C)CO)C(=O)c2cc(NC(=O)CCC(F)(F)F)ccc2O1`: the cytotoxicity call is “inactive”.

In the case of `CC(=O)N1C(=O)N(C(C)=O)[C@@H](O)[C@H]1O`, the cytotoxicity call was “inactive”.

Take `Cc1ccc(S(=O)(=O)N(C)C[C@@H]2OCCCC[C@@H](C)Oc3ccc(NS(=O)(=O)c4ccc(F)cc4)cc3C(=O)N([C@H](C)CO)C[C@H]2C)cc1`: the cytotoxicity call is “active”.

Turning to `C[C@@H]1CN([C@H](C)CO)C(=O)c2cc(NS(=O)(=O)c3ccccc3)ccc2O[C@@H](C)CCCCO[C@@H]1CN(C)S(=O)(=O)c1ccc(Cl)cc1`, the cytotoxicity call was “inactive”.

With `C[C@H]1CN([C@@H](C)CO)C(=O)c2cc(-c3cncnc3)cnc2O[C@H]1CN(C)C(=O)CN1CCOCC1`, the cytotoxicity call is “inactive”.

On to `COCCNCc1ccc(-c2cc3nccc(Oc4ccc(NC(=O)C5(C(=O)Nc6ccc(F)cc6)CC5)cc4F)c3s2)nc1`, for which the cytotoxicity call was “active”.

On to `COc1ccc(NC(=O)N(C)C[C@@H]2Oc3ccc(NC(=O)CCCN(C)C)cc3C(=O)N([C@H](C)CO)C[C@@H]2C)cc1`, for which the cytotoxicity call was “inactive”.

As to `C[C@@H]1CN([C@@H](C)CO)C(=O)c2cc(NS(=O)(=O)c3ccc(F)cc3)ccc2O[C@@H]1CN(C)C(=O)Nc1cccc2ccccc12`, the cytotoxicity call is “inactive”.

For the compound `O=C(C[C@H]1CC[C@@H]2[C@H](COC[C@H](O)CN2C(=O)c2ccccc2F)O1)N1CCN(c2ccccc2)CC1`, the cytotoxicity call was “inactive”.

As for `C[C@@H]1CCCCO[C@H](CN(C)S(=O)(=O)c2ccccc2)[C@H](C)CN([C@@H](C)CO)C(=O)c2cc(NC(=O)Nc3ccc(C(F)(F)F)cc3)ccc2O1`, the cytotoxicity call is “active”.

`Cc1ccc(S(=O)(=O)N(C)C[C@@H]2OCCCC[C@@H](C)Oc3ccc(NC(=O)c4ccccc4)cc3C(=O)N([C@@H](C)CO)C[C@@H]2C)cc1`: the cytotoxicity call was “inactive”.

Consider `COCC(=O)Nc1ccc2c(c1)C(=O)N(C)[C@H]1CC[C@@H](CC(=O)NCc3ccc(OC)cc3)O[C@@H]1CO2`, for which the cytotoxicity call is “inactive”.

In the case of `COc1ccc(S(=O)(=O)Nc2ccc3c(c2)C(=O)N([C@H](C)CO)C[C@H](C)[C@H](CN(C)Cc2ccc(Oc4ccccc4)cc2)O3)cc1`, the cytotoxicity call was “inactive”.

For the compound `CN(C)Cc1cn(CC[C@@H]2CC[C@H](NS(=O)(=O)c3ccccc3)[C@H](CO)O2)nn1`, the cytotoxicity call was “inactive”.

Take `C[C@@H]1CCCCO[C@@H](CN(C)S(=O)(=O)c2ccc(Cl)cc2)[C@H](C)CN([C@@H](C)CO)C(=O)c2cc(NC(=O)Cc3ccccc3)ccc2O1`: the cytotoxicity call is “inactive”.
